The record followed here is PMC7819943, “Rice protein-binding microarrays: a tool to detect cis-acting elements near promoter regions in rice”.

Whole data set: some 39,000 sequences, median “fluorescence intensity (a.u.)” near 4,300, cut for the highest 2% near 39,000. The entries come from a sample that favours the highest values as a whole.

In the assay the target is T1, OsSMF1 (Oryza sativa, UniProt Q6ZLB0 1-436).
T1 sequence: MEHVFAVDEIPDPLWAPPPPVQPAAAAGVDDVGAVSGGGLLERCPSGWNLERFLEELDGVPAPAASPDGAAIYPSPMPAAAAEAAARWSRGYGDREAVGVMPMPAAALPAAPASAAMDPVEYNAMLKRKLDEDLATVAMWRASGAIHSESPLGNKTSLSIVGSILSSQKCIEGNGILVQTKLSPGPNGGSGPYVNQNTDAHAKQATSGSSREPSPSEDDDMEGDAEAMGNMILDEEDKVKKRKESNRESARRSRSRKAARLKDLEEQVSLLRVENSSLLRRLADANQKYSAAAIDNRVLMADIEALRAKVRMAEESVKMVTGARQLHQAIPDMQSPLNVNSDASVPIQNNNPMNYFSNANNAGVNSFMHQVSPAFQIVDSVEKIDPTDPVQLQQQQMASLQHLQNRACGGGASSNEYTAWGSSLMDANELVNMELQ
The experiment in a line: protein-binding microarray (RPBM); PBS, 2% BSA, 51.3 ng/ul salmon testes DNA, 50 uM zinc acetate, 200 nM TF, 25 C, 1 h; high values mean tight binding. To be noted: protein: recombinant; tags: N-terminal polyhistidine and DsRed monomer fusion (pET32a); chain copies: 2; label: CyDye5-dUTP incorporated in the synthesized complementary strand; 3' TTTTT single-stranded linker to array surface; dsDNA, one strand shown. In short, it runs like this:
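Binding signal is reported as fluorescence intensity per feature (arbitrary units) from an Axon 4000B scanner. Incubation used 200 nM of each Ni–NTA-purified, N-terminally polyhistidine- and DsRed-fused transcription factor from E. coli BL21-CodonPlus on a double-stranded custom Agilent array for 1 h at 25 °C, with 50 µM zinc acetate in the buffer, followed by washing.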
As for “CTCCGTTGTGCTCTGTCTCTCTACCGCCACCATCCACTGCCGGAGTCACCTAGTGCAG”, the binding signal is 39200 fluorescence intensity (a.u.).
The value for “GACGTTAGTGATCAGCTGGGTTAATTAATTACGTGGCTAACGGAGTCACCTAGTGCAG” was 7210 fluorescence intensity (a.u.); that for “ACTCCGGTTTTATCCGACGTGGCAGCTGACTCAGCATGGGCGGAGTCACCTAGTGCAG” was 44300 fluorescence intensity (a.u.); that for “TCGCCGGGCTTCTCTACGAGTACCTCGTCATCCCGTCCACCGGAGTCACCTAGTGCAG” was 5700 fluorescence intensity (a.u.).
The value for “GCACATGACTGTGCAAACGCTGTTCCTGATCTGAGTAAGACGGAGTCACCTAGTGCAG” was 4170 fluorescence intensity (a.u.).
Under “ATCTAGCGACGAGAAGAGAGGAAGGGAGGGAGGCGTCACGCGGAGTCACCTAGTGCAG” stands 3830 fluorescence intensity (a.u.); under “CATCCACGTGGTGCCGCACCTAACCAGCGTAGCAGTTGCTCGGAGTCACCTAGTGCAG”, 5710 fluorescence intensity (a.u.).
As for “ATCGGCAAACGCGTTCCACCAAAACCCTCCACGTCAGCATCGGAGTCACCTAGTGCAG”, the binding signal was 29800 fluorescence intensity (a.u.).
Under “GATGTGCGATAGCAGAATGGTGCTAAGTGAGTCACATCGTCGGAGTCACCTAGTGCAG” stands 3970 fluorescence intensity (a.u.); under “GGTGCAGTTCATCATATGTGTTAGACTAATTGAGTAATTGCGGAGTCACCTAGTGCAG”, 36500 fluorescence intensity (a.u.).
“AGAGGGTGGAGGAGCTGACTAGATTGCACTAGGTCTCGATCGGAGTCACCTAGTGCAG”: the binding signal is 42000 fluorescence intensity (a.u.).
Under “CTGTTTCGCTGACGTGACGCCTACGTGGCATCCCAGTCATCGGAGTCACCTAGTGCAG” stands 40300 fluorescence intensity (a.u.); under “GCACAGGCTTGACACCAGTCGAGCCGAGCCGAAACCCCGTCGGAGTCACCTAGTGCAG”, 3270 fluorescence intensity (a.u.); under “TATGGAGTGAAATGTCAGACTCCAAATGACTTATATGATGCGGAGTCACCTAGTGCAG”, 64100 fluorescence intensity (a.u.).
As to “TCAGCTCAGCAAATTAGGATGTTTCATTAGTTAGAACAAACGGAGTCACCTAGTGCAG”, the binding signal is 51600 fluorescence intensity (a.u.).
Take “GTTTATACCTATAAAGTTTCTATATTAAAAGTTTACGTGTCGGAGTCACCTAGTGCAG”: the binding signal was 3490 fluorescence intensity (a.u.).
Under “TCCCACATTAAATTTACTCATTAGTTGTTAGGAATCGACACGGAGTCACCTAGTGCAG” stands 20600 fluorescence intensity (a.u.).
Under “ATATTCCACCAAGCAAAAGCCACATCATGCTGTGCTGTGCCGGAGTCACCTAGTGCAG” stands 6050 fluorescence intensity (a.u.); under “GGCGGTTTTGGATGACGTGGTGCCTACGTGGCTAATTTGACGGAGTCACCTAGTGCAG”, 35600 fluorescence intensity (a.u.); under “AAAGTAGTTTCTGCACGTAAATCGGACGCTGACGTCAGCGCGGAGTCACCTAGTGCAG”, 36600 fluorescence intensity (a.u.).
Regarding “CATCGGACGGCCCATGTAGCCCAACTCCTCCGCTGCCACGCGGAGTCACCTAGTGCAG”, the binding signal was 3410 fluorescence intensity (a.u.).
The value for “CATTCTTAATGTAAAATATGAATGTAAATGAAATGTATGCCGGAGTCACCTAGTGCAG” was 3840 fluorescence intensity (a.u.); that for “GCCTCGAACGACGTGTGGACGCGATGGAAGATGCGTTCTGCGGAGTCACCTAGTGCAG” was 3210 fluorescence intensity (a.u.).
The value for “TGGCAAATCTCATCAGCAACAGGGACCTCTTGGTGTGACTCGGAGTCACCTAGTGCAG” was 4290 fluorescence intensity (a.u.); that for “CCGACAAAAGATGGTTTCTCCATCAGTGAAGACACAATGTCGGAGTCACCTAGTGCAG” was 19500 fluorescence intensity (a.u.).
Under “ATATCGACTACACACTGTTCTTGGCTACATCGATTGATTGCGGAGTCACCTAGTGCAG” stands 4840 fluorescence intensity (a.u.); under “ATGCATGACAGCACACCACACATTGACACCACTGAGGCAGCGGAGTCACCTAGTGCAG”, 3260 fluorescence intensity (a.u.).
With “CACCACTACCACGATCAGGCCCAAGAGATGATAAAGTGGCCGGAGTCACCTAGTGCAG”, the binding signal is 46500 fluorescence intensity (a.u.).
For the sequence “AGATGGGAAATAAAGGGTGGTGACATGGCACACTGACATGCGGAGTCACCTAGTGCAG”, the binding signal was 10800 fluorescence intensity (a.u.).
As for “TTCTTCTTCTATTCCACGTCCACGTGTATGGCCAGGAGTTCGGAGTCACCTAGTGCAG”, the binding signal was 16100 fluorescence intensity (a.u.).
Turning to “ACAAGTTGGAGCTACTTTCTTTTGAAATGACAGATCAACTCGGAGTCACCTAGTGCAG”, the binding signal is 3250 fluorescence intensity (a.u.).
Consider “GACCCACGCCTTCGGGTCCACATGTCATAGCCTATCCACCCGGAGTCACCTAGTGCAG”, for which the binding signal was 3550 fluorescence intensity (a.u.).
Under “CCACCGCCGCCACACAGTCCGCTTCGGTTCCCCGTTTCCGCGGAGTCACCTAGTGCAG” stands 65500 fluorescence intensity (a.u.).
Under “TAAGCTAACCTTGTACTAAGATGTGACACATCCAAGTACACGGAGTCACCTAGTGCAG” stands 3630 fluorescence intensity (a.u.).
The value for “AACTTTTAATGATGTTCAACATGGGAAAATATGTGGTGGACGGAGTCACCTAGTGCAG” was 8320 fluorescence intensity (a.u.); that for “AAGGTAGAGTCAAATAGAAGCTCTATATCATGTAGACACTCGGAGTCACCTAGTGCAG” was 3360 fluorescence intensity (a.u.); that for “GGACACCCGCTCCGCGTCGCGCGCACGCTAGAAGAACTCCCGGAGTCACCTAGTGCAG” was 3140 fluorescence intensity (a.u.).
As for “TAGATTGCTTTTCAGTGAAACTACGTGCACATATGCATGCCGGAGTCACCTAGTGCAG”, the binding signal is 3250 fluorescence intensity (a.u.).
The value for “ACCACATCCACTGCCGCGCCACGCCTCTCGGCCGCCACACCGGAGTCACCTAGTGCAG” was 3770 fluorescence intensity (a.u.); that for “ATGAAGGATGCTTAAAAGTCTATTTTGCCTCGGCAAAATACGGAGTCACCTAGTGCAG” was 28700 fluorescence intensity (a.u.); that for “GCATGCAGGGCATGGCGAGACGGTGACGTGCTCCAAGGCGCGGAGTCACCTAGTGCAG” was 4760 fluorescence intensity (a.u.).
As for “AAAGAATGACGATATGATGTGAGAAGTTTGTGAAGACTTGCGGAGTCACCTAGTGCAG”, the binding signal is 41100 fluorescence intensity (a.u.).
Under “AATATGAACTGATAGGATTTGTTTTCACACCATACCAAACCGGAGTCACCTAGTGCAG” stands 59700 fluorescence intensity (a.u.); under “GCTATAATATATTGCAGCAGCAGCAGCAGTGGTGGTGGTGCGGAGTCACCTAGTGCAG”, 3360 fluorescence intensity (a.u.); under “ACGACACTACCAATTGTTTGGCCTTCAATCCAAACTAGCACGGAGTCACCTAGTGCAG”, 3500 fluorescence intensity (a.u.).
